Measurements published in PubChem BioAssay (NCATS).
Results filed as inconclusive are left out. A number with no mark means an inactive call. Activity calls are given as the source filed them. The call rests on the fitted dose curve; in most records, active means well fitted cell-killing curve with a large enough effect; inconclusive means small, poorly fitted or top-dose-only effect, or effect the other way; inactive means no such curve, though single readings can be large or run the other way.

What was measured:
[1] = Viability qHTS for spleen associated tyrosine kinase inhibitor (SYKi) naive MV4-11 cells (AID 1963823); further: nearly all actives have a fitted effect of over 40% in size
Outline: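 Compounds were dispensed acoustically onto plates, MV4-11 cells (SYKi-naive) added at 500 per well, and plates incubated 72 hr at 37 C. CellTiter-Glo was added and luminescence measured after 10 min.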

[2] = Viability qHTS for spleen associated tyrosine kinase inhibitor (SYKi) drug resistant MV4-11 cells (AID 1963824); further: nearly all actives have a fitted effect of over 35% in size
Outline: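 SYK-inhibitor-resistant MV4-11 AML cells were seeded at 500 per well onto compound and cultured 72 hours (37 °C, 5% CO2). CellTiter-Glo was then added, and after 10 min at room temperature, luminescence gave viability.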
Potency means the concentration at half of the fitted maximal effect.

Row | Structure (SMILES) | Potency [1] | Potency [2] | viability (% of control) [1] | viability, % of control [2]
1 | CCOc1cc(C(C)(C)C)ccc1C1=NC(C)(c2ccc(Cl)cc2)C(C)(c2ccc(Cl)cc2)N1C(=O)N1CCN(CCCS(C)(=O)=O)CC1 (stereo unspecified) | 10.3 µM (active) | 9.2 µM (active) | – | –
2 | C=CC(C)(O)CC/C=C(\C)C(=O)OCC1OC(OC2CCC3(C)C(CCC4(C)C3CC=C3C5CC(C)(C)C(O)CC5(C(=O)O)CCC34C)C2(C)C)C(O)C(OC2OC(CO)C(O)C(OC3OC(CO)C(O)C(OC4OC(COC5OC(CO)C(O)C(O)C5O)C(O)C(O)C4O)C3O)C2O)C1O (stereo unspecified) | – | – | 99.5% [at 9.25 µM] | 108% [at 9.25 µM]
3 | CCn1c(-c2nonc2N)nc2c(C#CCO)ncc(OCCCN)c21 | 0.58 µM (active) | 1.84 µM (active) | – | –
4 | CN(CC1COCCO1)S(=O)(=O)Nc1ccc2ccc3ncc(-c4cnn(C)c4)cc3c(=O)c2c1 (stereo unspecified) | 0.164 µM (active) | 0.651 µM (active) | – | –
5 | CC1=CC(=O)CC(C)(C)C1CCC(C)O[C@@H]1O[C@H](CO)[C@@H](O)[C@H](O)[C@H]1O (stereo partly specified) | inactive | inactive | – | –
6 | C/C=C/[C@@H]1C=C[C@@H]2C[C@H](C)CC[C@H]2[C@]1(C)/C(O)=C1/C(=O)[C@@H](CO)N(C)C1=O | 14.3 µM (active) | 16.1 µM (active) | – | –
7 | C=C1C(O)CC2C(C(=O)O)=COC(O[C@@H]3O[C@H](COC(=O)/C=C/c4ccc(O)cc4)[C@@H](O)[C@H](O)[C@H]3O)C12 (stereo partly specified) | inactive | inactive | – | –
8 | CC(C)=C1CC2[C@](C)(CC[C@@H](OC(=O)C3(C)OC3C)[C@@]2(C)O)CC1=O (stereo partly specified) | inactive | inactive | – | –
